# This is a sample that favours compounds with a hit; in the whole collection about 0.82% have one here.
# FadD28 FP inh: blocks FadD28 binding to the bisubstrate probe; fluorescence polarization; inhibition, % at 12.5 µM; actives 0.22% (n = 360,000); in the data active means inhibition above about 8.5%, passing the limit was not always enough; inconclusive means no clear call, values can overlap the other calls
# Mtb BioA inh: blocks M. tuberculosis BioA enzyme activity. purified M. tuberculosis BioA enzyme, plate reader. actives 0.096% (n = 360,000). AID 602481. inhibition, % at 9.99 µM; in the data active means inhibition above about 40%; inconclusive means no clear call, values can overlap the other calls
# Yp Topo-I inh: inhibitors of Yersinia pestis topoisomerase I | Y. pestis Topo-I cleavage product accumulation, plate reader | activity, % at 10 µM | actives 0.064% (n = 360,000) | AID 504884; in the data active means activity above about 50%, passing the limit was not always enough; inconclusive means no clear call, values can overlap the other calls
# RecA splice inh: blocks M. tuberculosis RecA intein splicing | inhibition, % (concentration not given with the values) | actives 0.75% (n = 290,000) | AID 2221 | cell-free RecA intein splicing, fluorescence; in the data active means inhibition above about 30%; inconclusive means no clear call, values can overlap the other calls
# Target sequence (P9WHJ3 whole entry, looked up, canonical isoform): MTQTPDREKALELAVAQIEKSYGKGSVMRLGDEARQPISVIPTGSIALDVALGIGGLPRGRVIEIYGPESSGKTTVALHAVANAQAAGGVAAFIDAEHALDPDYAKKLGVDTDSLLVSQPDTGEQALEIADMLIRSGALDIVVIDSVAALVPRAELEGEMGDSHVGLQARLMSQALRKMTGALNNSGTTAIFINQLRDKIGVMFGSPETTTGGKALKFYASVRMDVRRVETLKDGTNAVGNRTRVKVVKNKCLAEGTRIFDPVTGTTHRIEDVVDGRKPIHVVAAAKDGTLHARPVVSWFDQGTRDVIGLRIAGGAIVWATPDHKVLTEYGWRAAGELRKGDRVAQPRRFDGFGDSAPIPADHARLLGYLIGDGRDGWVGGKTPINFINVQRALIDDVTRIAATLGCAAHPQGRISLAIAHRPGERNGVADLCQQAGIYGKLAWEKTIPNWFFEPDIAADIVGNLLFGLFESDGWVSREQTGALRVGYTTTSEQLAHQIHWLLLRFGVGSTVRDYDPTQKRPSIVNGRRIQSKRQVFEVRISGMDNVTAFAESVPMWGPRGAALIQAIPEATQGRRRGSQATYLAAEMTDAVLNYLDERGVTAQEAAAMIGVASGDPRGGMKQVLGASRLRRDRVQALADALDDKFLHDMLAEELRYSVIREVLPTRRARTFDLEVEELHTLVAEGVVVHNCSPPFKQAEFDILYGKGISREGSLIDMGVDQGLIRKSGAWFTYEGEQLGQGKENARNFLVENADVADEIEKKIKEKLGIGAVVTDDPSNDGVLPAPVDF
# Rv3671c inh: inhibitors of M. tuberculosis serine protease Rv3671c | P9WHR9 | inhibition, % at 5.96 µM | actives 0.048% (n = 320,000) | AID 2606;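 further: extracellular domain of Rv3671c used as enzyme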
# Mtb UGM inh: blocks M. tuberculosis UGM enzyme. actives 0.06% (n = 320,000). purified UGM, fluorescence polarization probe displacement. inhibition, % at 10 µM. P9WIQ1. AID 504406; in the data active means inhibition above about 10%, passing the limit was not always enough; inconclusive means no clear call, values can overlap the other calls
# Rv3671c confirm: Rv3671c protease inhibition, confirmation; actives 40% (n = 140); AID 2761; shares compounds with Rv3671c inh; inhibition, % at 5.96 µM
# Numbers stand for hits; i = inactive; ? = inconclusive; nt = no result shown. Unless noted, no stated cut-off is given here; in the data, active means inhibition above about 38%; inactive means the rest.
SMILES,FadD28 FP inh,Mtb BioA inh,Yp Topo-I inh,RecA splice inh,Rv3671c inh,Mtb UGM inh,Rv3671c confirm
O=C(NC(c1ccc(Cl)cc1)c1c(O)ccc2ccccc12)c1ccccc1 (centres undefined),i,i,i,nt,i,i,nt
Cc1cccc2c(=O)oc(-c3ccccc3Cl)nc12,i,i,i,i,51,i,72
C=C1c2cccc(O)c2C(O)=C2C(=O)[C@]3(O)C(O)=C(C(N)=O)C(=O)[C@@H](N(C)C)[C@@H]3[C@@H](O)[C@H]12,i,i,i,i,50,i,i
CN1C(=O)c2cc(NC(=O)c3ccccc3)ccc2OC[C@H]2O[C@@H](CC(=O)O)CC[C@H]21,nt,i,nt,nt,nt,nt,nt
CC(C)C#Cc1cnc2c(c1)C(=O)N([C@@H](C)CO)C[C@@H](C)[C@H](CN(C)Cc1ccc3c(c1)OCO3)O2,nt,i,nt,nt,nt,nt,nt
CN1C(=O)NC(c2ccccc2[N+](=O)[O-])C2=C1CCCC2=O (centres undefined),i,i,i,i,74,12,38
Cc1nc2ccccc2n2c(O)c(CC(=O)O)cc12,14,i,i,i,53,i,i
Nc1ccc(Nc2nc3ccccc3[nH]2)cc1,i,i,i,i,50,i,46
CC(=O)c1sc2ccccc2c1OC(=O)c1ccco1,i,i,i,i,61,i,56
CCCCCC/C(C)=C1/SC(=S)NC1=O,i,i,i,i,i,i,nt
Cc1cc(OC(=O)c2ccco2)c2c(C)cc(=O)oc2c1,i,nt,i,i,47,i,74
O=C(C[C@@H]1C[C@@H]2c3cc(NC(=O)Nc4ccc(F)cc4)ccc3O[C@@H]2[C@H](CO)O1)NC1CCCCC1,nt,i,nt,nt,nt,nt,nt
Cc1nn(Cc2ccccc2)c(C)c1NC(=O)c1ccc([N+](=O)[O-])cc1[N+](=O)[O-],i,i,i,i,166,i,i
CC(C)NC(=O)Nc1ccc2c(c1)C(=O)N([C@H](C)CO)C[C@@H](C)[C@@H](CN(C)S(=O)(=O)c1ccc(Cl)cc1)OCCCC[C@@H](C)O2,nt,i,nt,nt,nt,nt,nt
C(=N\Nc1nc2ccccc2[nH]1)/c1c[nH]c2ccccc12,i,nt,i,i,41,i,92
Cc1cc2c(N)cccc2nn1,i,i,i,60,55,i,i
O=[N+]([O-])c1cc(/C=N/Nc2nc3ccccc3[nH]2)c(O)cc1O,nt,nt,nt,40,60,i,i
O=c1[nH]nc(CNc2ccc(O)cc2)c2ccccc12,i,i,i,i,40,i,i
CC1=C(C(N)=O)C(c2cccnc2)n2nc(-c3cccc(Cl)c3)nc2N1 (centres undefined),i,i,i,i,i,i,nt
CC(=O)c1ccccc1OC(=O)c1ccco1,i,i,i,i,i,i,nt
FC(F)(F)c1cccc(NC(=S)Nc2ccc(Cl)c(Cl)c2)c1,i,i,i,i,i,i,nt
O=C1/C(=C\c2ccc([N+](=O)[O-])cc2)CCc2ccccc21,i,nt,i,nt,i,i,nt
Cc1cc(N)ccc1-n1c(C)ccc1C,i,i,i,i,83,i,i
O=C(NCc1ccco1)c1cccc(Nc2nc3ccc(Br)cc3[nH]2)c1,i,i,i,i,40,i,44
C[C@@H](NC(=O)C[C@@H]1C[C@@H]2c3cc(NC(=O)C4CCOCC4)ccc3O[C@@H]2[C@H](CO)O1)c1ccccc1,nt,i,nt,nt,nt,nt,nt
SMILES,FadD28 FP inh,Mtb BioA inh,Yp Topo-I inh,RecA splice inh,Rv3671c inh,Mtb UGM inh,Rv3671c confirm
c1ccc(-c2nc3cc4ccccc4cc3[nH]2)nc1,i,i,i,i,39,i,44
COc1cccc(/C=N/Nc2ccc([N+](=O)[O-])cn2)c1O,i,i,i,i,81,i,i
Cn1c(O)c(/C=N/NC(=O)c2cc3ccccc3cc2O)c2ccccc21,?,i,i,i,47,i,i
CC(C)(C)c1ccc(Oc2coc3cc(OCC(=O)O)ccc3c2=O)cc1,i,nt,i,i,49,i,i
O=[N+]([O-])c1ccc(NN=Cc2cccc3ccccc23)nc1,i,i,i,nt,nt,nt,nt
COc1ccccc1Oc1coc2cc(OCC(N)=O)ccc2c1=O,i,i,i,i,i,i,nt
O=C(Cc1ccc(Cl)cc1)NCc1ccccc1Cl,i,nt,i,i,i,i,nt
C(=N\Nc1nc2ccccc2[nH]1)/c1cccc2cccnc12,i,i,i,i,38,i,i
Cc1ccc(-n2c(SCC(=O)Nc3ccc4c5c(cccc35)CC4)nc(O)cc2=O)cc1,i,nt,i,i,45,i,i
C[C@@H]1CCCCO[C@@H](CN(C)C(=O)Nc2ccccc2)[C@@H](C)CN([C@@H](C)CO)C(=O)c2cc(NS(=O)(=O)c3ccc(Cl)cc3)ccc2O1,nt,i,nt,nt,nt,nt,nt
COCC#Cc1cnc2c(c1)C(=O)N([C@H](C)CO)C[C@H](C)[C@H](CN(C)S(=O)(=O)c1cn(C)cn1)O2,nt,i,nt,nt,nt,nt,nt
COc1ccc(O)c(/C=N/n2c(-c3ccco3)csc2=Nc2cccnc2)c1,i,nt,i,i,i,i,nt
CCCc1cc(=O)oc2cc(C)cc(OCC(=O)NC3CCN(Cc4ccccc4)CC3)c12,i,i,i,i,125,i,i
C[n+]1c(-c2ccccc2)c2cc(N)ccc2c2ccc(N)cc21,13,i,i,i,74,i,90
O=C(CN1CCOCC1)N1CCCCN2[C@@H](CO)[C@@H](c3ccc(-c4ccccc4F)cc3)[C@@H]2C1,nt,i,nt,nt,nt,nt,nt
C/C(=N\NC(=O)CSCc1ccccc1Br)c1cccc([N+](=O)[O-])c1,i,i,i,i,i,i,nt
N#CCCN(CCC#N)C(=O)C1c2ccccc2Oc2ccccc21,11,i,i,nt,84,73,i
CC1=C(C(N)=O)C(c2ccccc2)n2nc(-c3cccc(C)c3)nc2N1 (centres undefined),i,i,i,i,65,i,60
COc1cc(/C=N/NC(=O)c2ccc(Cl)cc2)ccc1OCC(=O)N1CC(C)OC(C)C1 (centres undefined),i,i,i,i,i,i,nt
CC1CCN(S(=O)(=O)c2ccc3[nH]c(=O)c(=O)[nH]c3c2)CC1,i,i,i,i,62,i,i
N#C/C(=C\c1cccs1)c1nc2ccccc2[nH]1,i,i,i,i,i,i,nt
O=C(C[C@@H]1C=C[C@@H](NC(=O)C2CCC2)[C@H](CO)O1)NCc1ccccc1Cl,nt,i,nt,nt,nt,nt,nt
C[C@H]1CN([C@@H](C)CO)C(=O)Cc2cc(NS(=O)(=O)c3ccc(Cl)cc3)ccc2O[C@@H]1CN(C)S(=O)(=O)c1cn(C)cn1,nt,i,nt,nt,nt,nt,nt
COc1ccc(-c2cc(C(F)(F)F)nc(S(=O)(=O)CCC(=O)N3CCOCC3)n2)cc1,i,i,i,i,60,i,i
CCNc1cc(O)ccc1C,i,i,i,nt,63,i,i
Nc1ccc2nc(-c3ccc(-c4nc5ccc(N)cc5[nH]4)cc3)[nH]c2c1,nt,nt,nt,i,39,i,50
c1ccc(Nc2nc(N3CCCC3)nc(N3CCCC3)n2)cc1,i,i,i,i,i,i,nt
CC(=O)c1c(OC(=O)c2ccco2)c2ccccc2n1C,i,i,i,i,74,i,77
C[C@@H]1CCCCO[C@@H](CN(C)S(=O)(=O)c2ccccc2)[C@H](C)CN([C@H](C)CO)C(=O)c2cc(NS(=O)(=O)c3ccc(F)cc3)ccc2O1,nt,i,nt,nt,nt,nt,nt
CCc1cc(=O)oc2cc(C)cc(OC(=O)c3ccco3)c12,i,i,i,i,58,i,78
